# Measured values published in PubChem BioAssay AID1159580 (chemical genetic matrix, 2015).
# The campaign covered roughly 5,500 compounds. About 2,000 (36%) were called active. Not shown: some 18% with an inconclusive outcome. The list shows a part of the results. Unmarked numbers belong to inactive results. Rule as the data show it: active = normalized growth mostly below about 0.91 (no sharp cut-off); inconclusive = no clear call, values can overlap the other calls; inactive = mostly above about 0.92.
# Assay: chemical genetic growth profiling, strain panel (AID 1159580);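 also: tested at 20 µM; growth read once vehicle control cultures reached saturation at 30 °C; 1 = growth at the plate median or of vehicle wells; lower values mean less growth of the strain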
# Conditions: growth OD
compound,measurement,setting,value
COc1ccc2c(c1)CCC(c1ccccc1)=C2c1ccc(OCCN2CCCC2)cc1,normalized growth,"S. cerevisiae deletion strains, locus YBR021W, strain FUR4, hits give low values",0.239 (active)
same,normalized growth,"S. cerevisiae deletion strains, locus YBR229C, strain ROT2, hits give low values",0.946
same,normalized growth,"S. cerevisiae deletion strains, locus YCL029C, strain bik1, hits give low values",0.549 (active)
same,normalized growth,"S. cerevisiae deletion strains, locus YDL035C, strain GPR1, hits give low values",0.638 (active)
same,normalized growth,"S. cerevisiae deletion strains, locus YDL074C, strain BRE1, hits give low values",0.511 (active)
same,normalized growth,"S. cerevisiae deletion strains, locus YDL101C, strain DUN1, hits give low values",0.329 (active)
same,normalized growth,"S. cerevisiae deletion strains, locus YDL134C, strain PPH21, hits give low values",0.407 (active)
same,normalized growth,"S. cerevisiae deletion strains, locus YDL185W, strain tfp1, hits give low values",0.972
same,normalized growth,"S. cerevisiae deletion strains, locus YDL192W, strain arf1, hits give low values",0.095 (active)
same,normalized growth,"S. cerevisiae deletion strains, locus YDR101C, strain arx1, hits give low values",0.675 (active)
same,normalized growth,"S. cerevisiae deletion strains, locus YDR162C, strain NBP2, hits give low values",0.174 (active)
same,normalized growth,"S. cerevisiae deletion strains, locus YDR318W, strain mcm21, hits give low values",0.382 (active)
same,normalized growth,"S. cerevisiae deletion strains, locus YDR388W, hits give low values",0.181 (active)
same,normalized growth,"S. cerevisiae deletion strains, locus YDR502C, strain sam2, hits give low values",0.405 (active)
same,normalized growth,"S. cerevisiae deletion strains, locus YER110C, hits give low values",0.863 (active)
same,normalized growth,"S. cerevisiae deletion strains, locus YER155C, strain BEM2, hits give low values",0.961
same,normalized growth,"S. cerevisiae deletion strains, locus YER167W, strain BCK2, hits give low values",0.85 (active)
same,normalized growth,"S. cerevisiae deletion strains, locus YGL078C, strain dbp3, hits give low values",0.973
same,normalized growth,"S. cerevisiae deletion strains, locus YGL086W, strain mad1, hits give low values",0.28 (active)
same,normalized growth,"S. cerevisiae deletion strains, locus YGL248W, strain PDE1, hits give low values",0.465 (active)
same,normalized growth,"S. cerevisiae deletion strains, locus YGR078C, strain PAC10, hits give low values",0.852
same,normalized growth,"S. cerevisiae deletion strains, locus YGR135W, strain pre9, hits give low values",0.408 (active)
same,normalized growth,"S. cerevisiae deletion strains, locus YGR252W, strain gcn5, hits give low values",0.251 (active)
same,normalized growth,"S. cerevisiae deletion strains, locus YHR079C, strain IRE1 (second series), hits give low values",0.617 (active)
same,normalized growth,"S. cerevisiae deletion strains, locus YHR094C, strain hxt1, hits give low values",0.714 (active)
same,normalized growth,"S. cerevisiae deletion strains, locus YHR129C, strain ARP1, hits give low values",0.674 (active)
same,normalized growth,"S. cerevisiae deletion strains, locus YHR200W, strain rpn10, hits give low values",0.706 (active)
same,normalized growth,"S. cerevisiae deletion strains, locus YIL066C, strain RNR3, hits give low values",0.553 (active)
same,normalized growth,"S. cerevisiae deletion strains, locus YIL073C, strain SPO22, hits give low values",0.3 (active)
same,normalized growth,"S. cerevisiae deletion strains, locus YIL125W, strain kgd1, hits give low values",0.987
same,normalized growth,"S. cerevisiae deletion strains, locus YIR030C, strain dcg1, hits give low values",0.513 (active)
same,normalized growth,"S. cerevisiae deletion strains, locus YJL095W, strain BCK1, hits give low values",0.138 (active)
same,normalized growth,"S. cerevisiae deletion strains, locus YJL134W, strain LCB3, hits give low values",1.01
same,normalized growth,"S. cerevisiae deletion strains, locus YJL168C, strain set2, hits give low values",0.409 (active)
same,normalized growth,"S. cerevisiae deletion strains, locus YJL187C, strain SWE1 (second series), hits give low values",0.367 (active)
same,normalized growth,"S. cerevisiae deletion strains, locus YJR075W, strain HOC1, hits give low values",0.593 (active)
same,normalized growth,"S. cerevisiae deletion strains, locus YKL009W, strain mrt4, hits give low values",0.925
same,normalized growth,"S. cerevisiae deletion strains, locus YKL068W, hits give low values",0.994
same,normalized growth,"S. cerevisiae deletion strains, locus YKL085W, strain MDH1 (second series), hits give low values",0.976
same,normalized growth,"S. cerevisiae deletion strains, locus YKL085W, strain MDH1, hits give low values",0.976
same,normalized growth,"S. cerevisiae deletion strains, locus YKL190W, strain CNB1, hits give low values",0.524 (active)
same,normalized growth,"S. cerevisiae deletion strains, locus YKR001C, strain vps1, hits give low values",0.0705 (active)
same,normalized growth,"S. cerevisiae deletion strains, locus YLR039C, strain RIC1, hits give low values",1.37 [resistant] (active)
same,normalized growth,"S. cerevisiae deletion strains, locus YLR058C, strain SHM2, hits give low values",0.446 (active)
same,normalized growth,"S. cerevisiae deletion strains, locus YLR102C, strain apc9, hits give low values",0.683 (active)
same,normalized growth,"S. cerevisiae deletion strains, locus YLR262C, strain YPT6, hits give low values",1.16
same,normalized growth,"S. cerevisiae deletion strains, locus YLR268W, strain sec22, hits give low values",0.415 (active)
same,normalized growth,"S. cerevisiae deletion strains, locus YLR342W, strain FKS1 (second series), hits give low values",0.348 (active)
same,normalized growth,"S. cerevisiae deletion strains, locus YLR371W, strain rom2, hits give low values",0.355 (active)
same,normalized growth,"S. cerevisiae deletion strains, locus YLR418C, strain cdc73, hits give low values",0.295 (active)
same,normalized growth,"S. cerevisiae deletion strains, locus YML016C, strain PPZ1, hits give low values",0.491 (active)
same,normalized growth,"S. cerevisiae deletion strains, locus YML032C, strain rad52, hits give low values",0.492 (active)
same,normalized growth,"S. cerevisiae deletion strains, locus YML124C, strain tub3, hits give low values",0.672 (active)
same,normalized growth,"S. cerevisiae deletion strains, locus YMR078C, strain ctf18, hits give low values",0.979
same,normalized growth,"S. cerevisiae deletion strains, locus YMR223W, strain ubp8, hits give low values",0.478 (active)
same,normalized growth,"S. cerevisiae deletion strains, locus YMR307W, strain GAS1, hits give low values",0.764
same,normalized growth,"S. cerevisiae deletion strains, locus YNL067W, strain RPL9B, hits give low values",0.825 (active)
same,normalized growth,"S. cerevisiae deletion strains, locus YNL233W, strain BNI4, hits give low values",0.423 (active)
same,normalized growth,"S. cerevisiae deletion strains, locus YNL250W, strain rad50, hits give low values",0.953
same,normalized growth,"S. cerevisiae deletion strains, locus YNL271C, strain bni1, hits give low values",0.992
same,normalized growth,"S. cerevisiae deletion strains, locus YNL298W, strain CLA4, hits give low values",0.957
same,normalized growth,"S. cerevisiae deletion strains, locus YNL307C, strain MCK1, hits give low values",0.258 (active)
same,normalized growth,"S. cerevisiae deletion strains, locus YNL322C, strain KRE1, hits give low values",0.796 (active)
same,normalized growth,"S. cerevisiae deletion strains, locus YNR052C, strain pop2, hits give low values",0.136 (active)
same,normalized growth,"S. cerevisiae deletion strains, locus YOL006C, strain TOP1, hits give low values",0.323 (active)
same,normalized growth,"S. cerevisiae deletion strains, locus YOL012C, strain htz1",0.17 (active)
same,normalized growth,"S. cerevisiae deletion strains, locus YOL147C, strain pex11, hits give low values",0.445 (active)
same,normalized growth,"S. cerevisiae deletion strains, locus YOR061W, strain CKA2, hits give low values",0.206 (active)
same,normalized growth,"S. cerevisiae deletion strains, locus YOR069W, strain VPS5, hits give low values",0.859 (active)
same,normalized growth,"S. cerevisiae deletion strains, locus YOR136W, strain idh2, hits give low values",0.734 (active)
same,normalized growth,"S. cerevisiae deletion strains, locus YOR144C, strain elg1, hits give low values",0.813 (active)
same,normalized growth,"S. cerevisiae deletion strains, locus YOR184W, strain ser1, hits give low values",0.522 (active)
same,normalized growth,"S. cerevisiae deletion strains, locus YOR316C, strain cot1, hits give low values",0.794 (active)
same,normalized growth,"S. cerevisiae deletion strains, locus YPR119W, strain clb2, hits give low values",0.774 (active)
same,normalized growth,"S. cerevisiae deletion strains, locus YPR141C, strain kar3, hits give low values",0.977
same,normalized growth,"S. cerevisiae deletion strains, locus YPR163C, strain tif3, hits give low values",0.0746 (active)
same,normalized growth,"S. cerevisiae deletion strains, locus YPR167C, strain met16, hits give low values",0.633 (active)
same,normalized growth,"S. cerevisiae deletion strains, strain wtn01, hits give low values",0.274 (active)
same,normalized growth,"S. cerevisiae strains, strain wild type, hits give low values",0.358 (active)
